# From the supplement of paper PMC8728848
# This excerpt belongs to a sample that is enriched for the strongest signals.
# Key:
# Experiment in all cases: glycan array binding signal (z-score within array); higher = stronger binding
# Conditions in all cases: glycan notation: IUPAC condensed, linker removed
# [1] = target: Fuc(a1-2)Gal(b1-3)[Fuc(a1-4)]GlcNAc(b1-2)Man(a1-3)[Fuc(a1-2)Gal(b1-3)[Fuc(a1-4)]GlcNAc(b1-2)Man(a1-3)]Man(b1-4)GlcNAc(b1-4)GlcNAc
# Outline: (§1)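 Glycan array data came from 3228 arrays in the Consortium for Functional Glycomics database, and only arrays with an available protein sequence were kept. Glycan names were put into IUPAC-condensed notation, and columns mapping to the same glycan were averaged. The binding signal is a within-array Z-score, averaged across arrays of one protein sequence run at different concentrations or buffers and across linkers. A negative Z-score can be read as non-binding.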
# [2] = target: Fuc(a1-2)Gal(b1-4)GlcNAc(b1-2)Man(a1-3)[Fuc(a1-2)Gal(b1-4)GlcNAc(b1-2)Man(a1-6)]Man(b1-4)GlcNAc(b1-4)[Fuc(a1-6)]GlcNAc
# Outline: as §1
# [3] = target: Fuc(a1-2)Gal(b1-4)GlcNAc(b1-3)Gal(b1-4)GlcNAc
# Outline: as §1
# [4] = target: Fuc(a1-2)Gal(b1-4)GlcNAc(b1-6)GalNAc
# Outline: as §1
# [5] = target: Fuc(a1-2)Gal(b1-4)[Fuc(a1-3)]GlcNAc
# Outline: as §1
# Fuc(a1-2)[Gal(a1-3)]Gal = target: Fuc(a1-2)[Gal(a1-3)]Gal
# Outline: as §1
# [6] = target: Fuc(a1-2)[Gal(a1-4)]Gal(b1-4)GlcNAc
# Outline: as §1
# [7] = target: Fuc(a1-2)[GalNAc(a1-3)]Gal(b1-3)GlcNAc(b1-2)Man(a1-3)[Fuc(a1-2)[GalNAc(a1-3)]Gal(b1-3)GlcNAc(b1-2)Man(a1-6)]Man(b1-4)GlcNAc(b1-4)GlcNAc
# Outline: as §1
# [8] = target: Fuc(a1-2)[GalNAc(a1-3)]Gal(b1-4)GlcNAc(b1-3)Gal(b1-4)GlcNAc
# Outline: as §1
# [9] = target: Fuc(a1-2)[GalNAc(a1-3)]Gal(b1-4)GlcNAc(b1-3)GalNAc
# Outline: as §1
# Fuc(a1-3)GlcNAc = target: Fuc(a1-3)GlcNAc
# Outline: as §1
# [10] = target: Fuc(a1-3)[Gal(b1-4)]GlcNAc(b1-2)Man(a1-3)[Fuc(a1-3)[Gal(b1-4)]GlcNAc(b1-2)Man(a1-6)]Man(b1-4)GlcNAc(b1-4)GlcNAc
# Outline: as §1
# [11] = target: Fuc(a1-3)[GalNAc(b1-4)]GlcNAc
# Outline: as §1
# Fuc(b1-3)GlcNAc = target: Fuc(b1-3)GlcNAc
# Outline: as §1
# [12] = target: Gal(a1-4)Gal(b1-4)GlcNAc(b1-2)Man(a1-3)[Gal(a1-4)Gal(b1-4)GlcNAc(b1-2)Man(a1-6)]Man(b1-4)GlcNAc(b1-4)GlcNAc
# Outline: as §1
# Gal(a1-6)Glc = target: Gal(a1-6)Glc
# Outline: as §1
# Gal(b1-2)Gal = target: Gal(b1-2)Gal
# Outline: as §1
# [13] = target: Gal(b1-3)GlcNAc(b1-2)Man(a1-3)[Gal(b1-3)GlcNAc(b1-2)Man(a1-6)]Man(b1-4)GlcNAc(b1-4)[Fuc(a1-6)]GlcNAc
# Outline: as §1
# [14] = target: Gal(b1-3)GlcNAc(b1-2)[Gal(b1-3)GlcNAc(b1-6)]Man(a1-6)[Gal(b1-3)GlcNAc(b1-2)Man(a1-3)]Man(b1-4)GlcNAc(b1-4)GlcNAc
# Outline: as §1
# [15] = target: Gal(b1-3)[Fuc(a1-4)]GlcNAc(b1-3)Gal(b1-4)[Fuc(a1-3)]GlcNAc
# Outline: as §1
# [16] = target: Gal(b1-3)[Fuc(a1-4)]GlcNAc(b1-6)GalNAc
# Outline: as §1
# [17] = target: Gal(b1-3)[GlcNAc(b1-6)]GalNAc
# Outline: as §1
# Gal(b1-4)Glc = target: Gal(b1-4)Glc
# Outline: as §1
# [18] = target: Gal(b1-4)GlcNAc(b1-2)Man(a1-3)[Gal(b1-4)GlcNAc(b1-2)Man(a1-6)][GlcNAc(b1-4)]Man(b1-4)GlcNAc(b1-4)[Fuc(a1-6)]GlcNAc
# Outline: as §1
# [19] = target: Gal(b1-4)GlcNAc(b1-2)[Gal(b1-4)GlcNAc(b1-4)]Man(a1-3)[GlcNAc(b1-4)][Gal(b1-4)GlcNAc(b1-2)[Gal(b1-4)GlcNAc(b1-6)]Man(a1-6)]Man(b1-4)GlcNAc(b1-4)GlcNAc
# Outline: as §1
# [20] = target: Gal(b1-4)GlcNAc(b1-2)[Gal(b1-4)GlcNAc(b1-6)]Man(a1-6)[GlcNAc(b1-4)][Gal(b1-4)GlcNAc(b1-2)Man(a1-3)]Man(b1-4)GlcNAc(b1-4)GlcNAc
# Outline: as §1
# [21] = target: Gal(b1-4)GlcNAc(b1-3)Gal(b1-4)GlcNAc(b1-2)Man(a1-3)[Gal(b1-4)GlcNAc(b1-3)Gal(b1-4)GlcNAc(b1-2)Man(a1-6)]Man(b1-4)GlcNAc(b1-4)GlcNAc
# Outline: as §1
# [22] = target: Gal(b1-4)GlcNAc(b1-3)Gal(b1-4)GlcNAc(b1-2)[Gal(b1-4)GlcNAc(b1-3)Gal(b1-4)GlcNAc(b1-6)]Man(a1-6)[Gal(b1-4)GlcNAc(b1-3)Gal(b1-4)GlcNAc(b1-2)Man(a1-3)]Man(b1-4)GlcNAc(b1-4)[Fuc(a1-6)]GlcNAc
# Outline: as §1
# [23] = target: Gal(b1-4)GlcNAc(b1-3)Gal(b1-4)GlcNAc(b1-3)Gal(b1-4)GlcNAc
# Outline: as §1
# [24] = target: Gal(b1-4)GlcNAc(b1-3)Gal(b1-4)GlcNAc(b1-3)Gal(b1-4)GlcNAc(b1-2)[Gal(b1-4)GlcNAc(b1-3)Gal(b1-4)GlcNAc(b1-3)Gal(b1-4)GlcNAc(b1-6)]Man(a1-6)[Gal(b1-4)GlcNAc(b1-3)Gal(b1-4)GlcNAc(b1-3)Gal(b1-4)GlcNAc(b1-2)Man(a1-3)]Man(b1-4)GlcNAc(b1-4)[Fuc(a1-6)]GlcNAc
# Outline: as §1
binder,measurement,setting,value
Clone646PsrP (Streptococcus pneumoniae) (protein) MDHHHHHHHHASENLYFQGAPAINASLNIAKSETKVYTGEGVDSVYRVPIYYKLKVTNDGSKLTFTYTVTYVNPKTNDLGNISSMRPGYSIYNSGTSTQTMLTLGSDLGKPSGVKNYITDKNGRQVLSYNTSTMTTQGSGYTWGNGAQMNGFFAKKGYGLTSSWTVPITGTDTSFTFTPYAARTDRIGINYFNGGGKVVESSTTSQSLSQSKSLSVSAS,glycan array binding signal (z-score),[1],1.88
same,glycan array binding signal (z-score),[2],0.523
same,glycan array binding signal (z-score),[3],-0.74
same,glycan array binding signal (z-score),[4],2.58
same,glycan array binding signal (z-score),[5],0.085
same,glycan array binding signal (z-score),Fuc(a1-2)[Gal(a1-3)]Gal,-0.314
same,glycan array binding signal (z-score),[6],0.495
same,glycan array binding signal (z-score),[7],-0.761
same,glycan array binding signal (z-score),[8],-0.638
same,glycan array binding signal (z-score),[9],0.378
same,glycan array binding signal (z-score),Fuc(a1-3)GlcNAc,0.18
same,glycan array binding signal (z-score),[10],-0.096
same,glycan array binding signal (z-score),[11],0.979
same,glycan array binding signal (z-score),Fuc(b1-3)GlcNAc,1.31
same,glycan array binding signal (z-score),[12],-0.434
same,glycan array binding signal (z-score),Gal(a1-6)Glc,0.015
same,glycan array binding signal (z-score),Gal(b1-2)Gal,2.94
same,glycan array binding signal (z-score),[13],-0.421
same,glycan array binding signal (z-score),[14],9.03
same,glycan array binding signal (z-score),[15],-0.797
same,glycan array binding signal (z-score),[16],-0.757
same,glycan array binding signal (z-score),[17],0.41
same,glycan array binding signal (z-score),Gal(b1-4)Glc,0.581
same,glycan array binding signal (z-score),[18],-0.984
same,glycan array binding signal (z-score),[19],-0.776
same,glycan array binding signal (z-score),[20],-0.887
same,glycan array binding signal (z-score),[21],0.169
same,glycan array binding signal (z-score),[22],-0.263
same,glycan array binding signal (z-score),[23],-0.913
same,glycan array binding signal (z-score),[24],-0.442
